PubChem BioAssay (NCATS)
Inconclusive results are not listed. Active and inactive are the calls of the source. Unless noted, the call rests on the fitted dose curve; in most records, active means well fitted curve in the direction sought with a large enough effect; inconclusive means small, poorly fitted or top-dose-only effect, or another doubt; inactive means no such curve, though single readings can be large; an effect the other way counts as inactive or inconclusive.

Assays:
[1] = biological target: DNA repair nuclease/redox regulator APEX1 (Homo sapiens) (UniProt P27695); assay: qHTS Validation Assay for Inhibitors of the Human Apurinic/apyrimidinic Endonuclease 1 (APE1) (AID 1705;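 further: TAMRA fluorescence gain over two minutes as APE1 cuts a quenched THF abasic duplex; on the % scale 0 is the no-effect control and ±100 the full control effect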); details: purified APE1 endonuclease activity, fluorescence, titration; series mostly up to 57.1 µM
Outline: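 Activity read as rising fluorescence (598 nm emission, 525 nm excitation) from incision of a TAMRA/BHQ-2 duplex carrying a THF abasic site (50 nM). Compound and enzyme sat 15 min at RT before substrate start; signal change between first and third 60-s reads.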

[2] = Counterscreen for APE1 Inhibitors: Fluorescent Dye Displacement Validation Assay (AID 1707); details: fluorescent dye displacement from DNA; series mostly up to 57.1 µM;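 further: plate controls were ThO with dsDNA and no compound for no effect and ThO without dsDNA for full effect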
Outline: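 Reaction mixture of 250 nM Thiazole Orange and 50 nM double-stranded abasic-site DNA was dispensed, compounds were pin-transferred, and fluorescence was read at endpoint (480 nm ex, 540 nm em). Reduced fluorescence indicated dye displacement by DNA binding.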

[3] = qHTS Assay for Modulators of Human Peripheral Myelin Protein 22 (PMP22) Expression/Activity (AID 1967; active means well fitted curve in the direction sought with a large enough effect in the signal ratio; the % refers to the signal ratio;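 further: 0% = untreated cells and 100% end not stated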); details: Cell-based PMP22 reporter, dual-color luciferase ratio, mouse Pmp22 promoter in mouse Schwann cells; series mostly up to 115 µM
Outline: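 Readout is the corrected green/red luminescence ratio after 24 h compound exposure, normalised to untreated cells (0%). Engineered MSC80 mouse Schwann cells express green luciferase from the mouse Pmp22 promoter and red luciferase from EF-alpha as internal control.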

[4] = biological target: Ferritin light chain (Equus caballus) (UniProt P02791); assay: qHTS Validation Assay for Identification of Novel General Anesthetics (AID 2323); details: horse apoferritin, anesthetic-site fluorescent probe displacement; series mostly up to 76.9 µM; further: on the % scale 0 is the no-effect control and ±100 the full control effect
Outline: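 Competitive displacement of the profluorescent anesthetic 1-AMA (50% saturated, PBS) from 10 uM apoferritin, 10 min, room temperature. Activity is normalized 380/535 nm fluorescence; concentration-response fitted with a four-parameter Hill equation.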

[5] = biological target: ATP-dependent DNA helicase Q1 (Homo sapiens) (UniProt P46063); assay: qHTS Validation Assay for Inhibitors of RecQ-Like Dna Helicase 1 (RECQ1) (AID 2353); details: recombinant RECQ1 helicase DNA unwinding assay; series mostly up to 25.6 µM;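 further: plate controls were DMSO vehicle for no effect and enzyme-free control for full effect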
Outline: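 RECQ1T1 50 nM; forked duplex (20 bp + 30-nt ss tails) 200 nM, ATP 2 mM final; pH 8.0, 2 mM MgCl2, 2.5 ug/ml poly(dI-dC); 15 min compound preincubation; discontinuous kinetic read over 2 h at RT.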

[6] = Validation screen for small molecules that induce DNA re-replication in MCF 10A normal breast cells (AID 463097); details: MCF 10A cells, DNA re-replication phenotype imaging; series mostly up to 46.1 µM; further: 0% is about no effect; nearly all actives have a fitted effect of over 60% in size
Outline: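 Read-out is Hoechst total nuclear intensity by fluorescence scanning imager, flagging increased high-DNA-content nuclei. Compounds were incubated with MCF 10A cells for 48 hr (37 C, 5% CO2) before 40 min staining.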

[7] = Quantitative high throughput screen for delayed death inhibitors of the malarial parasite plastid, 96 hour incubation (AID 488745); details: Plasmodium falciparum growth; series mostly up to 28.7 µM; further: on the % scale 0 is the no-effect control and ±100 the full control effect; nearly all actives have a fitted effect of over 70% in size
Outline: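 Two-generation (96 h) exposure of luciferase-reporter P. falciparum in erythrocytes, 2% hematocrit, 0.1% parasitemia final, 37 C, 5% CO2, RPMI 1640 with 0.5% Albumax. Growth inhibition scored by reduced luminescence.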

[8] = Quantitative high throughput screen for delayed death inhibitors of the malarial parasite plastid, 48 hour incubation (AID 488752); details: Plasmodium falciparum growth; series mostly up to 28.7 µM; further: on the % scale 0 is the no-effect control and ±100 the full control effect; nearly all actives have a fitted effect of over 65% in size
Outline: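 Cultures: infected erythrocytes at final 2% hematocrit and 0.1% parasitemia in Albumax-supplemented RPMI. Parasites express integrated firefly luciferase. Incubation with compound lasts 48 h before luminescent detection of remaining reporter activity.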

[9] = biological target: Transient receptor potential cation channel subfamily V member 1 (Homo sapiens) (UniProt Q8NER1); assay: HTS Assay for Compounds that Act as Enhancers of the Vanilloid Receptor 1 (AID 488979); details: TRPV1-expressing cells, enhancer of channel activity; series mostly up to 41.7 µM; further: 0% is about no effect
Outline: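 Calcium influx kinetics via Fluo-8 (480/520 nm) in TRPV1-expressing cells, 2000/well cultured overnight at 35.5C. Compound-alone read 3 min (agonist phase), followed by EC20 capsaicin challenge for 2 min (enhancer phase).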

[10] = biological target: Thyrotropin receptor (Homo sapiens) (UniProt P16473); assay: qHTS Assay for Antagonists of the Thyroid Stimulating Hormone Receptor (AID 488980); details: TSHR-expressing cells, cAMP antagonist read-out; series mostly up to 57.5 µM; further: 0% is about no effect
Outline: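 Inhibition of cAMP raised by EC80 TSH (4 nM final) was read by HTRF, with lysate cAMP competing against cAMP-d2 for cryptate antibody after 30 min at room temperature. The cells were transfected HEK293 held in phosphodiesterase inhibitor RO 20-1724 at 70 uM.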

[11] = biological target: Thyrotropin-releasing hormone receptor (Homo sapiens) (UniProt P34981); assay: qHTS for Small Molecule Agonists and Allosteric Enhancers of Human TRH Receptor: Validation Screen for Agonists (AID 493127;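 active means calcium activation more than 3 SD above the typical response in the agonist read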;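 further: intracellular calcium rise by fluo-8 fluorescence before TRH EC20 addition; 0% is about no effect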); details: TRH receptor agonist cell assay; at 2 µM; stronger effect = higher value
Outline: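 Kinetic fluorescence assay of agonist-induced calcium release: overnight-plated TRHR cells, room-temperature fluo-8 loading, baseline then compound addition with per-second reads.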

[12] = biological target: Galactokinase (Homo sapiens) (UniProt P51570); assay: qHTS Validation Assay for Inhibitors of Human Galactokinase (GALK) (AID 493189); details: purified human GALK enzyme activity, qHTS 7-point titration; series mostly up to 57.5 µM; further: 0% is about no effect
Outline: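 Inhibition was measured as remaining ATP, detected by luciferase luminescence after a 1 h room-temperature reaction. Final conditions: 5 nM GALK, 100 uM galactose, 35 uM ATP, pH 8.0 HEPES buffer.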

[13] = biological target: N-terminal Xaa-Pro-Lys N-methyltransferase 1 (Homo sapiens) (UniProt Q9BV86); assay: qHTS Assay for Inhibitors of N-terminal methyltransferase 1 (NTMT1): LOPAC validation of the NTMT1 SAHH-coupled ThioGlo3 Assay (AID 1347143); details: recombinant NTMT1, SAHH-coupled ThioGlo3 fluorescence; series mostly up to 114 µM;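 further: SAH from peptide methylation measured as thiol fluorescence via SAHH coupling and ThioGlo3; on the % scale 0 is the no-effect control and ±100 the full control effect; nearly all actives have a fitted effect of over 70% in size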
Outline: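 NTMT1 125nM + cpds (various conc.), 1 min RT; add SAM 100uM/SAHH 10uM/ThioGlo3 15uM (addition mix). SAHH-coupled thiol detection, Ex340/Em450, t0 and 30 min RT; signal normalized to background. LOPAC 1280-cpd pilot.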

[14] = G06 Cancer Cell Toxicity qHTS against the NCATS CANVASS Library (AID 1347368); details: G06 dog glioma cells, viability ATP luminescence, 72 h; series mostly up to 46.1 µM; further: on the % scale 0 is the no-effect control and ±100 the full control effect; nearly all actives have a fitted effect of over 60% in size
Outline: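 Quantitative HTS in G06 cells (dog glioma): 72 hr treatment, 11 concentrations, then ATP-based luminescent viability readout; bortezomib 0.1 nM–4.6 uM final as reference.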

[15] = qHTS for Hypoxia signaling pathway (HIF-1) antagonists against the NCATS CANVASS Library (AID 1347374); details: HRE-bla ME-180 cells, HIF-1 beta-lactamase reporter, CoCl2; series mostly up to 38.3 µM;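 further: HRE-bla ME-180 cells stimulated with cobalt chloride to stabilize HIF-1alpha; on the % scale 0 is the no-effect control and ±100 the full control effect; nearly all actives have a fitted effect of over 60% in size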
Outline: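 Beta-lactamase reporter under HRE control in ME-180 cells; CoCl2 stimulus (60 uM solution as added), compounds 11-pt qHTS, 17 h 37C. CCF4 dye 2 h RT, 460/530 nm emission. CellTiter-Glo viability in same wells.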

[16] = qHTS for Hypoxia signaling pathway (HIF-1) agonists against the NCATS CANVASS Library (AID 1347375); details: HRE-bla ME-180 cells, HIF-1 beta-lactamase reporter, 17 h; series mostly up to 38.3 µM; further: 0% is about no effect
Outline: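 An HRE-beta-lactamase ME-180 line is exposed for 17 h to an 11-point compound series, then read by CCF4-AM FRET. Cytotoxicity is measured in parallel in the same wells with CellTiter-Glo, and autofluorescence is checked separately.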

[17] = Secretion counterscreen for inhibitors of the SERCaMP assay screened against the NCATS CANVASS Library (AID 1347390); details: SH-SY5Y constitutive GLuc secretion, luminescence, 20 h; series mostly up to 76.6 µM;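 further: light from luciferase secreted into medium read as a measure of general secretion; on the % scale 0 is the no-effect control and ±100 the full control effect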
Outline: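 Counterscreen for secretory-pathway interference: after 4 h attachment, SH-SY5Y-GLuc cells were exposed 20 hours to compounds (final 0.001 - 77 uM), then coelenterazine added and GLuc luminescence recorded; Brefeldin A served as control.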

[18] = qHTS for inhibitors of ER calcium dysfunction: SERCaMP assay screened against the NCATS CANVASS Library (AID 1347393); details: SH-SY5Y GLuc-SERCaMP (Gaussia luciferase released on ER calcium loss) secretion, thapsigargin, luminescence; series mostly up to 76.6 µM;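 further: on the % scale 0 is the no-effect control and ±100 the full control effect; lower secreted reporter signal means inhibitor of ER calcium depletion; nearly all actives have a fitted effect of over 40% in size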
Outline: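 Thapsigargin-induced ER calcium depletion drives GLuc-SERCaMP secretion from SH-SY5Y cells; compounds given 16 h beforehand were scored by lowered coelenterazine luminescence after 4 h challenge.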

[19] = High Content Imaging Cell-Based qHTS for Inhibitors of the mTORC1 Signaling Pathway in MEF Cells (AID 2667); details: series mostly up to 38.3 µM;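 further: Tsc2-/- p53-/- MEFs stably re-expressing wild-type Tsc2 exposed 24 h; plate controls were DMSO wells for no effect and rapamycin control wells for full effect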
Outline: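 Tsc2-/-, p53-/- MEFs stably re-expressing WT Tsc2, grown in DMEM + 10% FBS, were treated with compounds for 24 hrs at 37 degree Celsius, fixed, and stained with Alexa-488 phospho-rpS6 Ser235/236 antibody plus Hoechst; results given as % positive cells.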

[20] = biological target: DNA polymerase III PolC-type (Bacillus subtilis (strain 168)) (UniProt P13267); assay: qHTS Validation Assay for the Inhibitors of DNA Replication in Gram-Positive Bacteria (AID 485295); details: Gram-positive bacterial DNA replication assay; series mostly up to 57.1 µM;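 further: reconstituted holoenzyme with PolC plus beta clamp SSB and primase; PicoGreen fluorescence of double-stranded DNA made on primed circular M13 template; 0% = DMSO wells and -100% = EDTA-quenched background wells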
Outline: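 Double-stranded DNA product detected by PicoGreen fluorescence after EDTA quench. Compound incubated with B. subtilis holoenzyme (PolC, beta subunit, SSB, primase) before substrate addition; primed replication of M13Gori with dNTPs and NTPs at room temperature; DMSO defines 0% inhibition.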

DNA repair nuclease/redox regulator APEX1 (Homo sapiens), sequence (P27695 whole entry, looked up): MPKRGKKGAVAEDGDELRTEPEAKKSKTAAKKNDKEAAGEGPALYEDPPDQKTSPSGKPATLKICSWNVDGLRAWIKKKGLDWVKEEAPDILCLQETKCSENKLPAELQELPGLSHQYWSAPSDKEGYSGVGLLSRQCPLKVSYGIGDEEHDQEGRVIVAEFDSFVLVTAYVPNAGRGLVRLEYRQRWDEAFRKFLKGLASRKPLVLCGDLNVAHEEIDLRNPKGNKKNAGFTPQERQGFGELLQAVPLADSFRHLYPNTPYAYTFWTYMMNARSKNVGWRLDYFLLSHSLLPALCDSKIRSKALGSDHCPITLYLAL
DNA polymerase III PolC-type (Bacillus subtilis (strain 168)), sequence (P13267 whole entry, looked up): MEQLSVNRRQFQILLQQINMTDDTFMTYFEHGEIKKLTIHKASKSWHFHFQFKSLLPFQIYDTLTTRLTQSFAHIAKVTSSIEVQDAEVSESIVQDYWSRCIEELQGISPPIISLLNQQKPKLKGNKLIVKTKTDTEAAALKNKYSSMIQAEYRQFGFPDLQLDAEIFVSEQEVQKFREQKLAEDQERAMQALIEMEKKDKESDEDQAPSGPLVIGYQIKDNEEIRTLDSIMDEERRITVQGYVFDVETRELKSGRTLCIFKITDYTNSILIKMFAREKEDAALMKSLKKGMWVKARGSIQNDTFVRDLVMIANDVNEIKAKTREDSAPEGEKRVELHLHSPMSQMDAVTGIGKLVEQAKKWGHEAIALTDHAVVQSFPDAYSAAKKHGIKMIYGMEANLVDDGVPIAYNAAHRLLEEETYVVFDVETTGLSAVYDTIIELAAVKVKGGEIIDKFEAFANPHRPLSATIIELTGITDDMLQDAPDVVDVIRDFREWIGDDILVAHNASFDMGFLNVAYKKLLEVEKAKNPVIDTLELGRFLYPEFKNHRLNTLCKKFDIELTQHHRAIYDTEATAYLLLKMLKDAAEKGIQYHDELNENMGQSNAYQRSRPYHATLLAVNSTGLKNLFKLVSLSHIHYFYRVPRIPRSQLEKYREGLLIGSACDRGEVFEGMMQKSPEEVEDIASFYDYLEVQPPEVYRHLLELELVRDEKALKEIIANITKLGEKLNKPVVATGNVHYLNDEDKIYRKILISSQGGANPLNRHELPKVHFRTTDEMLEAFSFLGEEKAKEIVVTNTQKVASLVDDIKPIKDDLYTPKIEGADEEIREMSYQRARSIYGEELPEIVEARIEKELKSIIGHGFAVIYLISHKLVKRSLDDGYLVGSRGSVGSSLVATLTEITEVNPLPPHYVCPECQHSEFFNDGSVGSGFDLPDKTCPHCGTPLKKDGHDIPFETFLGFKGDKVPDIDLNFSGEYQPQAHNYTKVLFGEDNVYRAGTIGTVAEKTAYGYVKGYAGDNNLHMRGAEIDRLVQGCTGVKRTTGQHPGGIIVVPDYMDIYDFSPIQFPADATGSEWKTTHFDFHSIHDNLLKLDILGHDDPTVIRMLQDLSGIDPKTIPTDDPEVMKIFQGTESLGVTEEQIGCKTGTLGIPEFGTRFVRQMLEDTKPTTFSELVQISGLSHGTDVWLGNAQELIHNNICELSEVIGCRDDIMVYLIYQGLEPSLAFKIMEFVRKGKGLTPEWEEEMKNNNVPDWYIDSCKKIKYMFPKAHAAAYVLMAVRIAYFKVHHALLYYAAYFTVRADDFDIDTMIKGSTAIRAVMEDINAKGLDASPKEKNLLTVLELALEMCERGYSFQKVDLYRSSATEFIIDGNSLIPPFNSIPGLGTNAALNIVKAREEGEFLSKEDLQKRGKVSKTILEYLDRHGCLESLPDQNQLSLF
Galactokinase (Homo sapiens), sequence (P51570 whole entry, looked up): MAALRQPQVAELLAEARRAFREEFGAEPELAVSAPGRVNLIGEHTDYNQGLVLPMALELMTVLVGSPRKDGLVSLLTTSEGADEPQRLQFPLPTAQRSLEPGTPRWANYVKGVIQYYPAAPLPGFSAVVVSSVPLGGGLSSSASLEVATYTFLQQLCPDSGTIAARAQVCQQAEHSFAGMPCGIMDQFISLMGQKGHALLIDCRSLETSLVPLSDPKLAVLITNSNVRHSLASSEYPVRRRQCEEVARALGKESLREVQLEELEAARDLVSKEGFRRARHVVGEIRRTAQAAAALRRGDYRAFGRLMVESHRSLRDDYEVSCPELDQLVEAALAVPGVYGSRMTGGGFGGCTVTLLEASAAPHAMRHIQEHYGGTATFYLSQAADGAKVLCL
ATP-dependent DNA helicase Q1 (Homo sapiens), sequence (P46063 whole entry, looked up): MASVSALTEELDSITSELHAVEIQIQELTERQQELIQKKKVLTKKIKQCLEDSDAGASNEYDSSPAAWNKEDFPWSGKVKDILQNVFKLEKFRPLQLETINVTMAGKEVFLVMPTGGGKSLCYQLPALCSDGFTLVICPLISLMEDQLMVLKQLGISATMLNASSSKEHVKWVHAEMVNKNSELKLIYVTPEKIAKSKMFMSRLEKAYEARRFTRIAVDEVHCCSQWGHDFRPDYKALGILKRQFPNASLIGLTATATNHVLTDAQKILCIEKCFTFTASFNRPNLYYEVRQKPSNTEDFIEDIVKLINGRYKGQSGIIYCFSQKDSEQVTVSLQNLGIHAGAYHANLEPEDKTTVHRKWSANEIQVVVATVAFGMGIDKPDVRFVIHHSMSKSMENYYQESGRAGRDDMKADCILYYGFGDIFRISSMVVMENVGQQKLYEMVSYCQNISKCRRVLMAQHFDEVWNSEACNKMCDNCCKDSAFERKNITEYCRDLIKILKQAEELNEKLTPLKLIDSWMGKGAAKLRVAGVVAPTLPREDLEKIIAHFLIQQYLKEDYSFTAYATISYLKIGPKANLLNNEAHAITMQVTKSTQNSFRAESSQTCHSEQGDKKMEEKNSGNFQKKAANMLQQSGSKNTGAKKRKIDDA
Ferritin light chain (Equus caballus), sequence (P02791 2-175 limits assumed): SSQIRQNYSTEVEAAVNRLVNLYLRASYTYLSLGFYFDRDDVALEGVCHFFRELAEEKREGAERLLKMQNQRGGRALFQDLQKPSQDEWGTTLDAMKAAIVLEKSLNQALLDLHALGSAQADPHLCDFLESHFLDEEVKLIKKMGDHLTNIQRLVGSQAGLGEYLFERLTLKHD
Thyrotropin-releasing hormone receptor (Homo sapiens), sequence (P34981 whole entry, looked up): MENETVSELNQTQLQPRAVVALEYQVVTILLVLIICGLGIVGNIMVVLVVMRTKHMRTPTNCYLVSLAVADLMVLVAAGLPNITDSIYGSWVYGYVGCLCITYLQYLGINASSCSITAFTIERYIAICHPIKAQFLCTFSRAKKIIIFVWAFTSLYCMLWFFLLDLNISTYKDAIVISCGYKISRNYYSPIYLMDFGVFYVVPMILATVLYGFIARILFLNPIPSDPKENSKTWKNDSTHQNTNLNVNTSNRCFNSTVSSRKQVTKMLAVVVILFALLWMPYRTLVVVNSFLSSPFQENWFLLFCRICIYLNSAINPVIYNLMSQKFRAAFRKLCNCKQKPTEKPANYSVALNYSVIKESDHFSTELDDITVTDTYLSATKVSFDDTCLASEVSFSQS
N-terminal Xaa-Pro-Lys N-methyltransferase 1 (Homo sapiens), sequence (Q9BV86 whole entry, looked up): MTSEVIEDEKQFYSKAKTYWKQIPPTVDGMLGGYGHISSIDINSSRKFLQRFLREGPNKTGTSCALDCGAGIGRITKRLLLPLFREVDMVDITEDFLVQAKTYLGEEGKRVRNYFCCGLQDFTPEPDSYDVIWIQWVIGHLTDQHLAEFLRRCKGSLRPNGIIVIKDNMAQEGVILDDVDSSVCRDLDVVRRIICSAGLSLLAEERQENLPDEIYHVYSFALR
Thyrotropin receptor (Homo sapiens), sequence (P16473 whole entry, looked up): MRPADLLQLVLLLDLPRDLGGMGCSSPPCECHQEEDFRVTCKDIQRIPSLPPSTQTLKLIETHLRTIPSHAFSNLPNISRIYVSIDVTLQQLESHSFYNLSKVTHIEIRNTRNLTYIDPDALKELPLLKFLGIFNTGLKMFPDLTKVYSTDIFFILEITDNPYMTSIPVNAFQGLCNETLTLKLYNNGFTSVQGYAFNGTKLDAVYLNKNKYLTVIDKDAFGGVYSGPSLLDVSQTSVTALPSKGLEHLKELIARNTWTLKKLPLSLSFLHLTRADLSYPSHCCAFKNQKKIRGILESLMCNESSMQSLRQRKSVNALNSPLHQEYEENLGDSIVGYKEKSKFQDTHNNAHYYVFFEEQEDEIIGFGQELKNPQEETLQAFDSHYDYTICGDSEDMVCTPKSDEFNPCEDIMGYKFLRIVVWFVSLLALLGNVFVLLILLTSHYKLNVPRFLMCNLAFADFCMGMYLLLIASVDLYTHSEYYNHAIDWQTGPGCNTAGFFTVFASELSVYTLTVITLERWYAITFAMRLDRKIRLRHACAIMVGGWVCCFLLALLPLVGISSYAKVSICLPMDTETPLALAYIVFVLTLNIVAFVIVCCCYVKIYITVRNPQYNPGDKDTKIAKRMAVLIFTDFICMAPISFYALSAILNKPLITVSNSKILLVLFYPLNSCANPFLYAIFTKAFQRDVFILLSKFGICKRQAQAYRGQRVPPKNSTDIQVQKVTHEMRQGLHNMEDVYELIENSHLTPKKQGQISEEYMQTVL

CC(=O)OCC1=C(C(=O)[O-])N2C(=O)[C@@H](NC(=O)CCC[C@@H](N)C(=O)[O-])[C@H]2SC1.[Zn+2]
inactive: Potency [1] | Potency [2] | outcome [3] | outcome [4] | Potency [5] | Potency [6] | Potency [7] | Potency [8] | outcome [9] | outcome [10] | activation [11] 1.25% | outcome [12] | outcome [13]

NCCc1ccccc1
inactive: Potency [14] | Potency [15] | Potency [16] | Potency [17] | Potency [18]

CN1C2CCC1CC(OC(=O)C(CO)c1ccccc1)C2 (stereo not given)
inactive: Potency [19] | Potency [20]
